Source: PubChem BioAssay (Milwaukee Institute for Drug Discovery)
HCV NS3h FP: hepatitis C NS3 helicase inhibition, primary screen; NS3h Cy5-dT15 DNA binding, fluorescence polarization; inhibition, % at 100 µM; 1.6% of 16,000 active; AID 687043;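 active means inhibition above the average over every tested compound plus 3 SD, cut at about 40% in these data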
Cy5 interf NS3h: Cy5 fluorescence interference, HCV helicase counter-screen. Cy5-dT15 DNA with NS3h; actives lie on both sides; signal over control mean, under 1 quenches. fluorescence interference ratio at 100 µM. 6% of 16,000 active;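 active means compound fluorescence over control fluorescence at most 0.8, a quencher, or at least a set upper limit, an enhancer; inactive means ratio between 0.8 and the set upper limit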
Starred values were filed as active, the others as inactive. Compounds with a hit are over-represented: about 6.9% of the library has one in this group of screens.

SMILES	HCV NS3h FP	Cy5 interf NS3h
CC1CCN(C(=O)c2ccccc2)CC1	-2	0.68*
Cc1cc(OCC(=O)Nc2ccccc2[N+](=O)[O-])cc(C)c1Cl	17	0.73*
O=C1NN(c2ccc(Cl)c(Cl)c2)C(=O)/C1=C/c1ccc(Cl)c([N+](=O)[O-])c1	37	0.87
O=C(NC[n+]1ccccc1)c1ccc(Cl)cc1	3	1.2*
CCOC(=O)c1c(NC(=S)Nc2ccc(OC)cc2)sc2c1CCCCC2	6	1.1
COc1ccccc1NC(=O)C(=O)NCCc1ccccc1	-4	0.93
COc1ccc(C2C(=C(O)c3ccc(Cl)cc3)C(=O)C(=O)N2CCCC(=O)O)cc1 (stereo not given)	-44	0.15*
N/N=C1\NC(=O)C(Cc2cccc([N+](=O)[O-])c2)S1 (stereo not given)	10	1.1
CC1=C(C(=O)Nc2ccccc2C)C(c2ccccc2Br)NC(=S)N1 (stereo not given)	-6	0.95
O=C(NCCCN1CCOCC1)/C(=C/c1cccc(Oc2ccccc2)c1)NC(=O)c1ccccc1	7	0.89
O=C1Nc2ccccc2/C1=N/N=C\c1ccccc1[N+](=O)[O-]	33	0.59*
O=C(N/N=C\c1ccc(O)c([N+](=O)[O-])c1)/C(=C\c1ccc2c(c1)OCO2)NC(=O)c1ccccc1	5	1
Cc1ccc(N2NC(=O)/C(=C/c3cccc(Br)c3)C2=O)cc1	23	0.79*
Cc1ccc2nc(/C(C#N)=C/c3ccc([N+](=O)[O-])c(Cl)c3Cl)[nH]c2c1	7	0.96
O=C(CSc1nc2ccccc2s1)c1ccc2ccccc2c1	12	0.74*
CC1(C)CC(=O)C2=C(C1)OC1=C(C(=O)CC(C)(C)C1)C2c1cccc([N+](=O)[O-])c1	15	1
CCOC(=O)C1=C(C)NC(C)=C(C(=O)OC)C1c1ccco1 (stereo not given)	-3	0.91
O=C(N/C(=C\c1ccc(-c2ccc(Cl)cc2)o1)C(=O)N1CCOCC1)c1ccccc1	15	1.1
COc1ccc(/C=C2\C(=O)NC(=O)N(c3ccc(Cl)cc3)C2=O)cc1C(=O)O	30	1
COc1cccc(OCCOc2ccccc2/C=C2/SC(=S)N(c3ccccc3)C2=O)c1	11	1
CCN(CC)CCNc1ccc(Nc2ccnc3cc4ccccc4cc23)cc1	7	0.58*
Cc1ccc(SCC(=O)Nc2cccc([N+](=O)[O-])c2)cc1	13	0.95
O=C(/C=C/c1cccc(C(F)(F)F)c1)Nc1cccc(Br)c1	5	0.98
O=C(c1ccccc1Cl)N1CCN(c2ccc(Cl)cc2[N+](=O)[O-])CC1	16	0.92
O=C(Nc1ccc(Cl)cc1)Nc1nnc(Cc2ccc(Cl)cc2)s1	-2	1.1
SMILES	HCV NS3h FP	Cy5 interf NS3h
COc1cccc(CN2CCN(S(C)(=O)=O)CC2)c1	4	0.77*
CC1=CC(C)(C)N(C(=O)CSc2nc3ccccc3s2)c2ccccc21	-11	0.95
O=C(Cc1ccc(Cl)cc1)Nc1ccc(Cl)cn1	10	0.87
O=C(COc1cccc([N+](=O)[O-])c1)Nc1cccc(-c2nc3ccccc3[nH]2)c1	-11	0.96
CCC(=O)Nc1cccc2c1C(=O)c1ccccc1C2=O	11	1.1
COc1ccc(Cl)cc1C(=O)NCc1ccccn1	-2	0.95
COc1cc(C2C3=C(CC(C)(C)CC3=O)OC3=C2C(=O)CC(C)(C)C3)ccc1OCc1ccc([N+](=O)[O-])cc1	10	0.8*
O=C(COc1cccc2ccccc12)NCc1ccco1	4	0.89
CCOc1ccc(C(=O)Nc2ccc(C)cc2[N+](=O)[O-])cc1Cl	7	1
O=C(Nc1ccc(Nc2ccccc2)cc1)c1ccc([N+](=O)[O-])cc1	17	0.95
Cc1ccc(Nc2nc(Nc3cccc([N+](=O)[O-])c3)nc(SC(=S)N3CCOCC3)n2)cc1	-60	0.45*
COc1ccc(-c2cc(=O)n3[nH]c(-c4ccccc4)c(C)c3n2)cc1	1	1.1
S=C(NNc1nc2ccccc2s1)NC1CCCCC1	17	0.74*
Cc1ccc(Nc2nc(-c3ccc(-c4ccccc4)cc3)cs2)cc1	-6	0.98
O=C(Nc1c(C(=O)N2CCCCCC2)cnn1-c1ccccc1)c1cccc(F)c1	31	1.3*
COc1ccccc1NC(=O)CN(c1ccc(C)cc1)S(=O)(=O)c1ccc(SC)cc1	20	0.69*
Cc1ccc(CNC(=O)c2ccc(Cl)c([N+](=O)[O-])c2)cc1	6	0.94
CC1=C(C(=O)Nc2ccc(C)c(Cl)c2)C(c2cccc([N+](=O)[O-])c2)NC(=O)N1 (stereo not given)	1	0.9
N/C(Cc1ccc(Cl)cc1)=N/OC(=O)c1ccc([N+](=O)[O-])cc1	-8	0.79*
